Source: PubChem (National Center for Advancing Translational Sciences (NCATS))
The list is not random: actives were taken first. Their share in the collection is about 3.2%.
Tau fibril FP – inhibitors of human tau fibril formation; P10636; K18 P301L tau heparin fibrillization, Alexa594 FP, 6 h; Potency, µM (titrated, usually from 57.7 µM), inactives show at the top dose activity, negative = inhibition, hits mostly inhibitors; actives 0.39% (n = 280,000); AID 1468; further: potency means the concentration at half of the fitted maximal effect; on the % scale 0 is the no-effect control and ±100 the full control effect; nearly all actives have a fitted effect of over 55% in size
Target sequence (P10636 561-689 P618L limits assumed): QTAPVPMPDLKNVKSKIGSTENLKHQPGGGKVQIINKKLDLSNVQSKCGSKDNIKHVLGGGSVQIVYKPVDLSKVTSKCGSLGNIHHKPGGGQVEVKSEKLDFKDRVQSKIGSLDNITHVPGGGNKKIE
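Heparin (20 uM) drove fibril formation of recombinant tau K18 P301L, 15 uM unlabeled with 0.24 uM Alexa 594 label, for 6 hr at 37 C in 100 mM sodium acetate pH 7. Fluorescence polarization (555/632 nm) read 1 hr after 30 uM ThT.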
Lamin A splicing – LMNA splicing modulation. HeLa LMNA splicing GFP/RFP minigene ratio, 48 h. Potency, µM (titrated, usually from 46.1 µM), without a hit: at the top dose ratio change, negative = inhibition, actives largely listed as inhibitors. actives 0.01% (n = 200,000); active means well fitted inhibition curve with a large enough effect in the signal ratio, with a control signal flat, not every such curve was filed as active; inconclusive means small, poorly fitted or top-dose-only effect, or effect the other way, or a change in a side signal; the % refers to the signal ratio; further: potency means the concentration at half of the fitted maximal effect; on the % scale 0 is the no-effect control and ±100 the full control effect
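S3 HeLa stable clones carrying a lamin A-EGFP splicing minigene plus DsRed2 were seeded at 600 cells/well in Opti-MEM with 2% FBS, pin-dosed and incubated 48 h at 37°C. Acumen cytometry (488 nm) gave the GFP/RFP total-intensity ratio.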
Tau ThT inhib – tau fibrillization inhibition (ThT binding). actives 2.1% (n = 270,000). P10636. Potency, µM (highest dose often 57.4 µM), inactives show top-dose activity, negative = inhibition, usual class: inhibitors. recombinant tau K18 P301L, heparin-induced fibrillization, ThT fluorescence. AID 1460; further: potency means the concentration at half of the fitted maximal effect; on the % scale 0 is the no-effect control and ±100 the full control effect; nearly all actives have a fitted effect of over 55% in size
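Heparin-induced (20 uM) aggregation of recombinant human K18 P301L tau, 15 uM unlabeled with 0.24 uM labeled, pH 7 acetate buffer, 6 hr at 37 C with compound. Fibrils quantified by 30 uM ThT fluorescence after 1 hr ambient incubation.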
CBFb-RUNX1 inh – blocks binding between human CBF-beta and RUNX1 | Q01196+Q13951 | AlphaScreen CBFb-His/RUNX1-biotin binding, biochemical | Potency, µM (series often up to 59.8 µM), without a hit: at the highest dose activity, negative = inhibition, usual class: inhibitors | 230,000 tested, under 10 active | AID 1477; further: % of control where 0% means no effect
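AlphaScreen proximity signal reports loss of binding between His-tagged CBF-beta and biotin-labelled RUNX1, each at 30 nM. Proteins are pre-associated for 20 minutes, compounds added for 15 minutes, then beads for 90 minutes, all at ambient temperature.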
Tau fluor counter – counter-screen for tau fibril formation inhibitors; Potency, µM (doses to about 57.7 µM), for the others: at the highest dose activity change, negative = decrease; tau K18 P301L Alexa594 fluorescence, heparin fibrillization; actives 0.93% (n = 280,000); further: potency means the concentration at half of the fitted maximal effect; on the % scale 0 is the no-effect control and ±100 the full control effect; nearly all actives have a fitted effect of over 55% in size
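Human tau K18 P301L (15 uM unlabeled, 0.24 uM Alexa 594-labeled) in 100 mM sodium acetate pH 7 with 20 uM heparin, 6 hr at 37 C. ThT 30 uM added, 1 hr ambient; Alexa 594 FP and total fluorescence read at 555/632 nm.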
JMJD2E inh – blocks human JMJD2E demethylase activity; B2RXH2; JMJD2E catalytic domain, FDH-coupled NADH fluorescence (FDH is formaldehyde dehydrogenase); Potency, µM (highest dose often 57.1 µM), for inactives: top-dose activity change, negative = inhibition, most hits filed as inhibitors; actives 1.6% (n = 230,000); active means well fitted inhibition curve with a large enough effect, not every such curve was filed as active; inconclusive means small, poorly fitted or top-dose-only effect, or another doubt; inactive means no such curve, though single readings can be large or run the other way;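 further: potency means the concentration at half of the fitted maximal effect; 0% = wells with enzyme and -100% = buffer wells without enzyme; nearly all actives have a fitted effect of over 50% in size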
Target sequence (B2RXH2 1-337 limits assumed): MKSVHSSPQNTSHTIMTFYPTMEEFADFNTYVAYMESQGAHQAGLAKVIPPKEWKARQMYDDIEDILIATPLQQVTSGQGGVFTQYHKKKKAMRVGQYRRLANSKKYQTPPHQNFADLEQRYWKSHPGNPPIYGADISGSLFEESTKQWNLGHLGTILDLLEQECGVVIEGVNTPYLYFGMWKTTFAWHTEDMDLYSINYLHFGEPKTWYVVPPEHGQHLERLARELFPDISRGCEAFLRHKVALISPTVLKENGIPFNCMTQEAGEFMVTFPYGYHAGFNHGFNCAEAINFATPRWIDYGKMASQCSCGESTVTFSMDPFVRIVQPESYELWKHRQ
An asterisk follows results filed as active; ? = inconclusive; nt = not tested or not shown; ! = a repeat was not active; [ ] = remark or other dose. Unless noted, the call rests on the fitted dose curve; in most records, active means well fitted curve in the direction sought with a large enough effect; inconclusive means small, poorly fitted or top-dose-only effect, or another doubt; inactive means no such curve, though single readings can be large; an effect the other way counts as inactive or inconclusive.

SMILES | Tau fibril FP | Lamin A splicing | Tau ThT inhib | CBFb-RUNX1 inh | Tau fluor counter | JMJD2E inh
Oc1ccc(N=Cc2ccc(O)c(O)c2)cc1 | 8.9µM* | ? | 3.2µM* | 6% | ? | 0.63µM*
COc1ccc(C(=O)N(Cc2cc(OC)c(OC)c(OC)c2)C2CCS(=O)(=O)C2)cc1Cl (stereo unspecified) | -1% | nt | 2% | nt | -5% | nt
O=C(Nc1ccc(Cl)cn1)c1ccc(-c2cc(Cl)ccc2Cl)o1 | ? | -2% | 7.9µM* | 6% | ? | 4%
C=C1C[C@H](OC(=O)C(C)(O)CCl)C2C(=C)C(=O)O[C@@H]2C2C1C[C@H](O)[C@]2(O)CCl (stereo partly specified) | -8% | nt | ? | -4% | -14% | 15%
CC1(C)OC(C)(C)/C(=C/Nc2ccc(O)cc2)C1=O | ? | ? | 14µM* | -7% | ? | ?
CC1=C(C(=O)Nc2ccc(Cl)cc2)C(c2cccs2)n2nc(SCc3cccc(Cl)c3)nc2N1 (stereo unspecified) | ? | nt | 1% | nt | -1% | nt
CCCCc1cc2c(cn1)C(=O)C(C)(OC(C)=O)C(=O)C2 (stereo unspecified) | 6%[11.6 µM] | -14%[9.22 µM] | -2%[11.5 µM] | -4%[13.1 µM] | -1%[11.6 µM] | -11%[11.4 µM]
COc1ccc(-c2nc3ccc(C)cn3c2Nc2ccc3c(c2)OCO3)cc1 | -5% | nt | ? | nt | ? | nt
Cc1ccc(Cn2c(/C=C/c3ccco3)nc3ccccc32)cc1 | ? | -10% | 25µM* | 3% | ? | ?
O=C(CCc1ccc(O)cc1)c1c(O)cc(O)cc1O | 2% | ? | ? | 0% | ? | 32µM*!
COc1ccccc1N1CCN(C(=O)Cn2ncc3c(=O)oc4ccc(C)cc4c32)CC1 | -3% | nt | -10% | nt | -1% | nt
Cc1nn2c(NC(C)C)c3c(nc2c1-c1ccccc1)CCC3 | ? | nt | 28µM* | 26% | ? | ?
Cc1cc2nc(CS)[nH]c2cc1C | -3% | nt | 32µM* | -8% | -26% | 317%
COc1ccc(OC)c(NC(=S)NCc2cccs2)c1 | 4% | 5% | 2% | -5% | 2% | 6%
CCC(=O)CC | nt | nt | nt | 15% | nt | nt
COc1ccc(-c2oc(NC(C)=O)c(C#N)c2-c2ccc(OC)cc2)cc1 | ? | -12% | ? | -5% | 16µM*[quencher] | -3%
CC(CCc1ccccc1)NC(=O)CSc1n[nH]c(-c2ccc(F)cc2)n1 (stereo unspecified) | -7% | -28%[46 µM] | 1% | nt | -20% | nt
COC[C@H]1OC=C[C@@H](OC)[C@@H]1OC | 2% | nt | -4% | -7% | 0% | 2%
COc1cc(/C=C/c2ccc3c(Br)cc(Br)c(O)c3n2)ccc1O | 1% | ? | 3.5µM* | -5% | 5µM*[quencher] | ?
CNc1ccc(Br)cc(C(=O)/C=C/c2cccc(OC)c2)c1=O | -16% | ? | 11µM* | -24% | ? | ?
Cc1nn(-c2ccccc2)c(C)c1/C=N\N1CCN(c2ccc(Cl)cc2)CC1 | -8% | -16% | 8.9µM* | 11% | ? | 3%
CN(C)c1ncnc2c1NC1=C(S2)C(=NCCCC(=O)O)CC(C)(C)C1 | ? | -1% | 10µM* | -2% | -25% | ?
Cc1ccc(C(C)(C)C)cc1 | nt | nt | nt | 0%[21.7 µM] | nt | nt
O=C(Nc1ccccc1)N(O)c1ccc(Cl)cc1 | ? | -1% | 25µM* | 3% | -20% | -4%
COc1ccc(-c2nc(-c3cccs3)c(-c3cccs3)[nH]2)cc1O | -2% | -6% | 13µM* | -18% | 13µM*[quencher] | ?
SMILES | Tau fibril FP | Lamin A splicing | Tau ThT inhib | CBFb-RUNX1 inh | Tau fluor counter | JMJD2E inh
COc1ccc(N=Nc2nc3ccc(Br)cc3n2C)cc1 | 3% | 18% | 1.6µM* | -19% | -22% | 7%
COc1cc(OC)cc(C(=O)Nc2ccc3nc4c(c(Nc5ccc(OC)c(OC)c5)c3c2)CCCC4)c1 | ? | nt | 32µM* | nt | 18µM*[quencher] | nt
Cc1c(Cl)cccc1NC(=S)N=Nc1c(O)n(CN2CCOCC2)c2ccccc12 | -14% | ? | ? | ? | 18µM*[quencher] | 3%
COc1ccc(-n2ncc3c(NCCCOC(C)C)ncnc32)cc1 | -18% | ? | -11% | nt | -15% | nt
CN(C(=O)NCc1noc2ccccc12)c1cccc(Cl)c1 | 4% | nt | 2% | nt | -2% | nt
CC1=C(C(=O)Nc2ccccc2)C(c2ccc(C)o2)n2c(s/c(=C\c3ccco3)c2=O)=N1 (stereo unspecified) | ? | ? | 13µM* | ? | ? | -29%
CCOc1cc(/C=C2\C(=O)NN(c3ccccc3)C2=O)cc([N+](=O)[O-])c1O | -12% | nt | ? | -23% | -23% | -5%
COc1ccc(N=C(NN)c2ccc3ccccc3n2)cc1 | -5% | ? | 16µM* | -8% | -10% | ?
CCCCOC(=O)c1ccc(NC(=O)/C=C/c2cccs2)cc1 | 14µM* | -7% | 14% | -8% | ? | ?
CCCCc1ccc(-n2nc3cc(C)c(NC(=O)Cc4ccccc4)cc3n2)cc1 | ? | nt | 32µM* | nt | 40µM*[quencher] | nt
CCOC(=O)c1cc2c(=O)n3ccccc3nc2n(C)c1=NC(=O)c1c(-c2ccccc2Cl)noc1C | -8% | nt | -10% | nt | -20% | nt
COc1ccc(N(C(=O)COc2c(C)cccc2C)S(=O)(=O)c2ccc(Cl)cc2)cc1 | 4% | nt | ? | nt | ? | nt
Cc1ccc(NC(=O)CSc2nc3c(oc4ccccc43)c(=O)n2-c2ccc(F)cc2)c(C)c1 | -7% | nt | 8% | nt | 4% | nt
CN1CC=C2C(C#N)=C(N)C(C#N)(C#N)[C@H](c3ccoc3)[C@H]2C1 | ? | 1% | 22µM* | -16% | ? | ?
COc1ccc(-c2[nH]c(-c3cccc(OC)c3)nc2SCC(=O)NCc2ccco2)cc1 | ? | 1% | ? | -13% | 14µM*[quencher] | ?
Cc1ccccc1NS(=O)(=O)c1ccc2[nH]cc(C(=O)NC3CCCCC3)c(=O)c2c1 | 28µM* | -6%[46 µM] | 8% | nt | ? | nt
COc1ccc(N=C2SCC(c3ccc([N+](=O)[O-])cc3)=NN2CCO)cc1 | 14% | nt | 11µM* | ? | ? | -18%
COc1ccc(-n2ccnc(NCCc3ccc(S(N)(=O)=O)cc3)c2=O)cc1Cl | 3% | nt | -13% | nt | -10% | nt
O=C(Cn1nc2c(cc1=O)CCCC2)NCc1ccc(Cl)cc1 | -9% | -23%[46 µM] | 1% | nt | -2% | nt
COc1ccccc1-c1cc(NC(=O)COc2ccc(C)c(C)c2)n(-c2ccccc2)n1 | ? | ? | 3% | nt | -4% | nt
NC(=S)n1[nH]c(-c2ccc([N+](=O)[O-])cc2)c(N=Nc2cccc(Cl)c2)c1=O | 6% | ? | 13µM* | -10% | 14µM*[quencher] | -7%
O=C(NCC1CCCN(C(=O)CN2CCCCC2)C1)c1ccccc1Cl (stereo unspecified) | -2% | nt | -5% | 3% | -7% | 2%
CCN(CC)S(=O)(=O)c1cccc(NC(=O)/C=C/c2cccc([N+](=O)[O-])c2)c1 | -18% | -15% | ? | -13% | 13µM*[quencher] | 3%
CCN1C(=O)[C@H]2[C@H]3[C@H](O)[C@H](O)C/C(=N/NC(=O)OCc4ccc(OC)cc4)[C@H]3CC[C@@H]2C1=O | -2%[11.6 µM] | nt | -6%[11.5 µM] | 7%[13.1 µM] | 2%[11.6 µM] | nt
